Measured values as given in PubChem BioAssay (NCI).
The panel holds about 83,000 compounds, 20% with a hit somewhere; the sample as a whole holds those more often.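 96-well plates, one dose, 48 hours. Percent growth reported; active if below 10.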 The source made the active and inactive calls.

Assays:
Experiment in all cases: NCI-60 one-dose screen, 48 h (100 = growth as untreated, 0 = no growth, -100 = all killed)
Conditions in all cases: 10 µM unless noted
[1] = test system: NCI-H23 lung
[2] = test system: NCI-H226 lung
[3] = test system: NCI-H322M lung
[4] = test system: HOP-62 NSCLC
[5] = test system: NCI-H460 lung
[6] = test system: HOP-92 NSCLC
[7] = test system: NCI-H522 lung
[8] = test system: A549/ATCC NSCLC
[9] = test system: 786-0 renal
[10] = test system: COLO 205 colon
[11] = test system: DU-145 prostate
[12] = test system: K-562 leukemia
[13] = test system: MALME-3M melanoma
[14] = test system: MDA-MB-231 breast
[15] = test system: RXF 393 renal
[16] = test system: SF-268 CNS
[17] = test system: SF-295 CNS
[18] = test system: SF-539 CNS
[19] = test system: UACC-257 melanoma
[20] = test system: M14 melanoma

Measured: growth

COc1ccccc1NC(=O)COc1ccc(/C=C2/Oc3cc4occc4c(OC)c3C2=O)cc1OC
inactive: [1] 97.1% | [2] 101% | [3] 115% | [4] 101% | [5] 114% | [6] 99.1% | [7] 86.9% | [8] 96.6% | [9] 96.1% | [10] 114% | [11] 114% | [12] 99.4% | [13] 115% | [14] 99.8% | [15] 103% | [16] 103% | [17] 103% | [18] 101% | [19] 100% | [20] 106%

Clc1ccc(OCc2nc(-c3ccccc3)n[nH]2)c(Cl)c1
inactive: [1] 97.6% | [2] 89.9% | [3] 101% | [4] 86.8% | [5] 99.3% | [6] 90.8% | [7] 92% | [8] 97.1% | [9] 108% | [10] 90.5% | [11] 109% | [12] 111% | [13] 104% | [14] 98.8% | [15] 108% | [16] 96.6% | [17] 97.8% | [18] 99.4% | [19] 97.8% | [20] 106%

COc1ccc(NC(=O)COCCOCCNC[C@@H]2C(=O)O[C@H]3[C@H]2CC/C(COC(=O)OC/C2=C/CC[C@@]4(C)O[C@H]4[C@H]4OC(=O)[C@@H](CN(C)C)[C@@H]4CC2)=C\CC[C@@]2(C)O[C@@H]32)c(O)c1C(N)=O
active: [6] -26.6% | [7] -75.7% | [9] -26.1% | [10] -27.9% | [12] 5.46% | [13] -21.1% | [15] -40.5%
inactive: [1] 81.8% | [2] 49.9% | [3] 102% | [4] 93.9% | [5] 96% | [8] 72.9% | [11] 57% | [14] 21.8% | [16] 91.5% | [17] 105% | [18] 46.4% | [19] 40.5% | [20] 53.9%

c1cncc(-c2nc3ccccc3[nH]2)c1
inactive: [1] 84.4% | [2] 92.7% | [3] 101% | [4] 83.2% | [5] 105% | [6] 103% | [7] 99.8% | [8] 93.9% | [9] 107% | [10] 89.1% | [11] 112% | [12] 102% | [13] 109% | [14] 83.4% | [15] 94.6% | [16] 105% | [17] 118% | [18] 97.8% | [19] 27.7% | [20] 99.7%

CC(C)Cn1cnc2c3ccccc3nc(NCn3nc(-c4cc(Cl)cc(Cl)c4Cl)oc3=S)c21
inactive: [1] 80.4% | [2] 99% | [3] 91.6% | [4] 66.4% | [5] 110% | [6] 50.7% | [7] 74% | [8] 99.9% | [9] 75.5% | [10] 97.5% | [11] 115% | [12] 59.6% | [13] 116% | [14] 82.9% | [15] 95% | [16] 110% | [17] 100% | [18] 94.7% | [19] 99.4% | [20] 79.9%

COC(=O)c1oc2c(C(C)=O)c(OCCN3CCCCC3)ccc2c1C
inactive: [1] 97.9% | [2] 118% | [3] 84.9% | [4] 125% | [5] 131% | [6] 60.4% | [7] 79.6% | [8] 123% | [9] 52.9% | [10] 130% | [11] 117% | [12] 89.4% | [13] 40.9% | [14] 87.2% | [15] 124% | [16] 95.4% | [17] 99.4% | [18] 116% | [19] 112% | [20] 111%

Cc1cccc(CC(=O)c2ccccc2)n1
inactive: [1] 94.5% | [2] 95.8% | [3] 87.3% | [4] 78.4% | [5] 95.7% | [6] 82.2% | [7] 80.9% | [8] 74.2% | [9] 94.4% | [10] 103% | [11] 100% | [12] 81.8% | [13] 92.1% | [14] 89% | [15] 91% | [16] 95.5% | [17] 85.4% | [18] 96.8% | [19] 92.7% | [20] 85.5%

Cc1cc(NC(=O)c2cccc(C(F)(F)F)c2)ccc1-n1ccc2c(NC(=O)c3ccccc3)nccc21
inactive: [1] 94.6% | [2] 112% | [3] 77.4% | [4] 87.4% | [5] 116% | [6] 123% | [7] 85.6% | [8] 86.8% | [9] 102% | [10] 113% | [11] 112% | [12] 91.2% | [13] 99.7% | [14] 94.9% | [15] 118% | [16] 103% | [17] 102% | [18] 95.9% | [19] 101% | [20] 96.8%
